Pin1 inh: human Pin1 inhibition | Q13526 | Pin1 FP peptide displacement, HiFluor488, 10 min | Potency, µM (series often up to 115 µM), hits mostly inhibitors | 0.009% of 390,000 active; active means well fitted inhibition curve with a large enough effect in the polarisation, with a control signal flat, not every such curve was filed as active; inconclusive means small, poorly fitted or top-dose-only effect, or effect the other way, or a change in a side signal; inactive means no such curve, though single readings can be large or run the other way; the % refers to the polarisation
PI5P4Ka inh: blocks human PI5P4K alpha kinase activity; P48426; PI5P4Kalpha enzyme, ADP-Glo luminescence, 60 min; active compounds read low; max response, %; 1.2% of 330,000 active; active means max response of -50% or lower; inconclusive means between -30% and -50%; inactive means -30% or higher; further: value at the top dose of about 77 µM
Target sequence (P48426 whole entry, looked up): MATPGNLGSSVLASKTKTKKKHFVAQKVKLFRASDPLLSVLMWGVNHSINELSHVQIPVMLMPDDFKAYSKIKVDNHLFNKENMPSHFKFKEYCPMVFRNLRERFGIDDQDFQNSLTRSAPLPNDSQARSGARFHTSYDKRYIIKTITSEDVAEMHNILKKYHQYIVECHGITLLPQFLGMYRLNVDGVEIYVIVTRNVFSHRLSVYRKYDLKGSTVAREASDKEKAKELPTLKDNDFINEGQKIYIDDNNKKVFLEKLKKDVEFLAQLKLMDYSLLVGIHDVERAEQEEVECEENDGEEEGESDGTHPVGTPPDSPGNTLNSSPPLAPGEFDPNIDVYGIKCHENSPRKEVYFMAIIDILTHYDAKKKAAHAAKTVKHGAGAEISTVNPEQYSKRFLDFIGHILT
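Reactions run in 0.038 M HEPES pH 7.4, 0.28 mM EGTA, 0.1% CHAPS and 5% DMSO, with PI5P4Kalpha, substrate, compound and 5 microM ATP final, one hour at room temperature. Readout is ADP-Glo luminescence.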
PI4K2A inh: blocks human PI4K2A kinase activity | Q9BTU6 | purified PI4K2A, ADP-Glo luminescence, 1 h; active compounds read low | activity change, negative = inhibition, % at 76.9 µM | 0.13% of 420,000 active | AID 1346378; in the data active means activity change below about -50%; inconclusive means mostly about -30% to -49%
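In this quantitative HTS, ADP production by PI4K2A was quantified luminescently after 1 h at ambient temperature; 100 microM adenosine served as plate-quality control.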
PGK inhibitor: blocks T. brucei phosphoglycerate kinase | P07378 | PGK/GAPDH coupled, Kinase-Glo luminescence, 60 min | Potency, µM (series often up to 57.5 µM), actives largely listed as inhibitors | 0.043% of 380,000 active; further: nearly all actives have a fitted effect of over 60% in size
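Recombinant glycosomal PGK reaction used 1,3-bisphosphoglycerate generated in-well by GAPDH (100nM final) in 100mM TEA pH 7.6, 5mM MgCl2, 0.01% Tween-20. After 60 minutes at room temperature, ATP was read by Kinase-Glo Plus luminescence end-point.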
ADP-Glo interf: ADP-Glo luciferase interference, PI5P4K counter-screen | Potency, µM (highest dose often 76.9 µM), hits mostly inhibitors | ADP-Glo detection counter-screen, luciferase luminescence, no enzyme | 1,100 tested, under 10 active | shares compounds with PI5P4Ka inh
Hits are given with their value; i = inactive; ? = inconclusive; nt = no result shown. Shown is part of a subset that was picked to be rich in hits. Unless noted, the call rests on the fitted dose curve; in most records, active means well fitted curve in the direction sought with a large enough effect; inconclusive means small, poorly fitted or top-dose-only effect, or another doubt; inactive means no such curve, though single readings can be large; an effect the other way counts as inactive or inconclusive.

SMILES	Pin1 inh	PI5P4Ka inh	PI4K2A inh	PGK inhibitor	ADP-Glo interf
COc1ccc(C=C2C(=O)NC(=S)NC2=O)cc1	i	-64.4	i	i	nt
N#CC1c2ccccc2-n2nncc2CN1Cc1cc(Cl)cc(Cl)c1 (stereo not drawn)	?	-60	i	i	i
CN1CC[C@]23c4c5ccc(O)c4O[C@H]2[C@@H](O)CC[C@H]3[C@H]1C5	nt	nt	i	nt	nt
COc1ccc(C(=O)C2CCCN(Cc3ccon3)C2)c(OC)c1 (stereo not drawn)	i	-84	i	i	i
CN(C)c1ccc(C=C2C(=O)NC(=S)NC2=O)cc1[N+](=O)[O-]	i	-74.9	i	i	nt
NC1(c2ccccc2)CCCCC1	nt	nt	i	nt	nt

Source: PubChem BioAssay
